# Source: PubChem (several laboratories)
# FAS-TE inh: FAS thioesterase domain inhibitors, primary screen, biochemical, fluorescence intensity, uHTS; Fatty acid synthase (Homo sapiens), P49327; recombinant FAS-TE, OMFH fluorogenic substrate, fluorescence endpoint; inhibition, % at 15 µM; 0.67% of 360,000 active; AID 602261, 2012;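 active = compounds whose normalised, plate-corrected inhibition of enzyme fluorescence in the single-dose primary screen is 50% or more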;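 note: 0% = DMSO with enzyme and 100% = substrate without enzyme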
# Myeloid diff 2: induction of myeloid progenitor differentiation, primary screen, cell-based, flow cytometry, MLPCN library; ER-HoxA9 myeloid progenitors, lysozyme-GFP differentiation; calls only at 10 µM; 1% of 360,000 active;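 active = normalized GFP-positive differentiation at or above the plate's own cutoff, the solvent-only control mean plus 3 SD; inconclusive = no clear call, values can overlap the other calls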;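 note: cells exposed to compound for four days before flow analysis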
# NR3A LBD binder: binders of NR3A ligand-binding domain, primary screen, biophysical, differential scanning fluorimetry, uHTS; Glutamate receptor ionotropic, NMDA 3A (GRIN3A) ligand-binding domain; NR3A LBD differential scanning fluorimetry, Tm shift; 0% = protein alone, 100% = glycine-bound protein; Tm shift relative to glycine control, % at 25 µM; 2.5% of 340,000 active; AID 1259313, 2017;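 active = melting temperature shift of at least 10% of the positive control shift, at one fixed dose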
# rCAG binder: binders of r(CAG) RNA repeats, primary screen, biochemical, fluorescence | r(CAG) RNA repeat, TO-PRO-1 dye displacement fluorescence | 1.3% of 370,000 active | inhibition, % at 3 µM;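 active = inhibition above the plate cutoff, the mean of all test compounds on that plate plus 3 SD, cut at about 35% in these data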;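 note: 0% = DMSO alone and 100% = 100 µM mitoxantrone as full dye displacement; higher means more dye released from RNA so lower well fluorescence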
# MPTP inh: mitochondrial permeability transition pore inhibitors, primary screen, biochemical, isolated mouse mitochondria, absorbance. inhibition, % at 10 µM. Ca2+ swelling absorbance, 30 min. 1.4% of 360,000 active;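 active = inhibition of 50% or more, scaled per plate between neutral and stimulator controls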;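 note: 0% = DMSO wells given calcium and 100% = 1 mM EGTA wells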
# MPTP counter: fluorescence retest of MPTP screen hits in isolated mitochondria, single concentration; inhibition, % at 10 µM; AID 624504, 2012; membrane potential, Rhodamine 123 fluorescence; 78% of 5,000 active; shares compounds with MPTP inh; in the data active = inhibition above about 22%;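 note: 0% = DMSO vehicle and 100% = positive control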
# Active calls of the source: *; i = inactive; ? = inconclusive; nt = no result shown; + = active, no number. Only some compounds are listed: those with a hit (about 5.7% of all), similar ones and a draw of the others.
SMILES,FAS-TE inh,Myeloid diff 2,NR3A LBD binder,rCAG binder,MPTP inh,MPTP counter
CN(Cc1ccc(OC(F)F)cc1)C(=O)c1cccc(S(=O)(=O)N2CCN(Cc3ccccc3)CC2)c1,25,i,-1,-2,58*,99*
O=C(Nc1ccccc1)Nc1cc(OCC(F)(F)F)cc(OCC(F)(F)F)c1,52*,i,41*,14,77*,63*
COc1ccc(NC(=O)c2ccc3c(c2)NC(=O)CO3)cc1OC,-2,i,-3,-1,1,nt
CCn1c(COc2ccc(C)cc2)nnc1SCc1cccc(C(F)(F)F)c1,nt,nt,nt,-4,nt,nt
O=C(Cc1cn(Cc2ccccc2)c2ccccc12)Nc1ccc(Nc2cccnc2)c(Br)c1,nt,nt,nt,15,nt,nt
O=C(CSc1nc2ccccc2s1)Nc1ccc(Cl)c(C(=O)O)c1,-2,i,1,11,-2,nt
Cc1ccc(OCCCCNC2CCCC(C)C2C)c(C)c1 (centres undefined),-4,i,0,7,60*,-1
COc1ccc(Nc2nc(N3CCCC3)c3ccccc3n2)cc1,-50,i,-1,19,103*,101*
CC(=O)Nc1ccc(S(=O)(=O)NCCC(=O)OCC(=O)c2ccc(Br)cc2)cc1,-2,i,1,5,59*,87*
O=C(NCCc1c[nH]c2ccccc12)OCc1cn(-c2ccc(Cl)cc2)nn1,nt,nt,nt,8,nt,nt
O=[N+]([O-])c1ccc(Sc2nc3ccccc3[nH]2)c(Cl)c1,nt,nt,nt,4,nt,nt
COc1cccc(CNC(=O)[C@H]2CCCN2C(=O)[C@H]2CCCN2C(=O)c2cccs2)c1,nt,nt,nt,1,nt,nt
O=C(Nc1ccccc1F)Nc1ccc([N+](=O)[O-])cc1Cl,9,i,-8,4,90*,92*
CCN(CC)C(=O)CC[C@H]1CC[C@]2(CCCN(Cc3nccn3C)C2)O1,nt,nt,nt,0,nt,nt
O=c1oc2cc(Oc3c([N+](=O)[O-])cc(C(F)(F)F)cc3[N+](=O)[O-])ccc2c2c1CCCC2,44,i,-34,1,86*,89*
Cc1nc2ccc(NS(=O)(=O)c3ccc4c(c3)OCCO4)cc2s1,-6,+,1,3,96*,97*
N#C/C(=C(/O)c1ccc(Cl)c([N+](=O)[O-])c1)c1nc2ccccc2[nH]1,14,i,-1,3,78*,81*
Cc1ccc(C)c(S(=O)(=O)NCc2ccncc2)c1,-7,i,1,0,7,nt
Cc1snc(S(=O)(=O)/C(C#N)=N/Nc2cccc(C(F)(F)F)c2)c1C#N,17,i,24*,nt,104*,90*
O=C(Nc1ccc([N+](=O)[O-])cc1)/C(=C/c1cccc([N+](=O)[O-])c1)NC(=O)C1CCCCC1,59*,i,0,7,98*,75*
O=[N+]([O-])c1cc(-c2ccccc2)cc([N+](=O)[O-])c1O,4,i,-7,11,78*,89*
O=C(NCc1ccccc1)C(c1cc2ccccc2o1)n1c(=O)c(-c2ccccc2)nc2ccccc21 (centres undefined),nt,i,nt,12,3,nt
COc1cc(C2=CCN(C(C)=O)CC2)ccc1OC(C)=O,-11,i,-3,-3,-2,nt
COc1cccc(CC(=O)OC(C)C(=O)Nc2ccc(N3CCOCC3)cc2)c1 (centres undefined),0,i,nt,-3,6,nt
O=C(CCC(=O)c1cccs1)NC(c1ccccc1)c1ccccc1,7,i,-1,4,0,nt
COc1ccc(CNc2nc(S(=O)(=O)c3ccccc3)c(Cl)s2)cc1OC,16,i,-19,2,82*,64*
Cc1nc2ccc(NS(=O)(=O)c3cccc([N+](=O)[O-])c3)cc2s1,7,i,-1,10,55*,72*
Cc1cc(CN(C)C(=O)c2cc(COc3ccc4ncccc4c3)on2)on1,-1,i,-1,-5,96*,73*
CCOC(=O)C1(CCOc2ccccc2)CCN(Cc2ccc(OC)c(COC)c2)CC1,2,i,-2,-11,86*,74*
Cc1ccc(NC(=O)CSc2nnc(CNC(=O)c3ccco3)n2C)cc1,-4,i,-1,0,0,nt
